# Reference: PubChem BioAssay AID463173 (ICCB-Longwood Screening Facility, Harvard Medical School, 2010)
# Among all 52,000 compounds or so, about 4,300 (8.3%) were called active. Rule as the data show it: active = survival mostly below about 52% (no sharp cut-off); inactive = mostly above about 56%. Shown is part of a subset that was picked to be rich in actives.
# Tested on: DeltatarO mutant
# Experiment: growth inhibition of S. aureus wild type versus tarO mutant, primary screen, teichoic acid synthesis inhibitors, RN4220, OD600 (AID 463173)
# Conditions: OD600, 18 h, stronger effect = lower value, screened at 18.75 µg/mL (by protocol)
row,SMILES,survival
1,COc1cc2c(cc1NC(=O)COc1ccc(Cl)cc1Br)oc1ccccc12,51% (inactive)
2,C#CCn1c(COc2ccccc2C)nc2ccccc21,111% (inactive)
3,Cc1ccc(S(=O)(=O)c2cn(CC(=O)Nc3ccc(Cl)cc3)c3ccc(F)cc3c2=O)cc1C,53% (inactive)
4,COc1cccc(NC(=O)c2c(C)nn(-c3cccc(C)c3)c2-n2cccc2)c1,8% (active)
5,COc1ccccc1C(=O)c1cn(CC(=O)Nc2ccccc2F)c2nc(C)ccc2c1=O,71% (inactive)
6,CCN(CC)Cn1nc(-c2ccccc2Cl)oc1=S,77% (inactive)
7,COc1ccc(CCNc2ncnc3c2cnn3-c2ccc(C)cc2)cc1,81% (inactive)
8,COc1ccc(-c2nc(CSCC(=O)N3CCN(c4ccccc4)CC3)c(C)o2)cc1,60% (inactive)
9,COc1ccccc1C(=O)N(Cc1nc(-c2cccc(C)c2)no1)C(C)C,62% (inactive)
10,O=c1c2oc3ccccc3c2n(Cc2ccccc2F)c(=O)n1Cc1ccccc1,46% (active)
11,COc1cc(OC)c(Nc2ncnc3onc(-c4cccc(Cl)c4)c23)cc1Cl,73% (inactive)
12,CCOc1ccc(N(C(=O)c2ccc(OC)cc2)S(=O)(=O)c2ccc3c(c2)n(C)c(=O)n3C)cc1,37% (active)
13,CC(C)(Oc1ccc(Cl)cc1)C(=O)Nc1ccc(-c2nc3ncccc3o2)cc1,52% (inactive)
14,O=C1CN=C(Nc2ccccc2Cl)N1Cc1ccccc1,110% (inactive)
15,COc1ccccc1CNC(=O)c1ccc2c(c1)CCN2S(=O)(=O)c1ccc(Cl)cc1,82% (inactive)
16,COc1ccc(NC(=O)c2cnn(-c3ccc(F)cc3F)c2C2CCN(C(=O)OC(C)(C)C)CC2)cc1Cl,72% (inactive)
17,O=C(NC1CC(=O)N(c2ccccc2)C1)c1ccc(S(=O)(=O)N2CCCCC2)cc1 (stereo unspecified),17% (active)
18,CCOC(=O)C1=C(CN2CCN(c3ccc(C)cc3C)CC2)NC(=O)NC1c1ccc(OC)cc1 (stereo unspecified),97% (inactive)
19,O=C(Nc1cccc(C(F)(F)F)c1)C1CCN(S(=O)(=O)c2cccc3nsnc23)CC1,81% (inactive)

row,SMILES,survival
1,O=C(CNCC1CCCCC1)Nc1cccc(F)c1,88% (inactive)
2,CCCCCn1c(CNC(=O)c2ccccc2)nc2ccccc21,67% (inactive)
3,CN(C)CCCNc1c2c(nc3cc(-c4cccc(F)c4)nn13)CCC2,103% (inactive)
4,CNC(=O)C1CCC(Cn2c(=O)c3sccc3n(CC(=O)Nc3ccccc3)c2=O)CC1 (stereo unspecified),75% (inactive)
5,COc1ccc(OCCn2cnc3ccccc32)cc1,85% (inactive)
6,CC(=O)N1C(Nc2ccc(C)cc2)CCN1c1ccccc1 (stereo unspecified),81% (inactive)
7,CC(C)n1c(=O)c2oc3ccccc3c2n(Cc2ccccc2F)c1=O,50% (inactive)
8,COc1ccc(CCNc2nc3c(c(=O)n(C)c(=O)n3C)n2Cc2ccc(F)cc2)cc1OC,90% (inactive)
9,COCCN1C(=O)c2[nH]nc(-c3ccccc3O)c2C1c1ccc(Cl)c(Cl)c1 (stereo unspecified),3% (active)
10,CCN(CC)S(=O)(=O)c1nnc(NC(=O)c2ccc(C(C)C)cc2)s1,44% (active)
11,COc1cc(CN(C(=O)COc2ccc(C)c(C)c2)c2ccccn2)cc(OC)c1OC,71% (inactive)
12,Cc1cc(C)c2oc(-c3cc(NC(=O)Cc4ccccc4)ccc3Cl)nc2c1,31% (active)
13,Cc1ccc(-c2cc(-c3ccc4c(c3)NC(=O)CO4)nc3c2COc2ccc(C)cc2-3)cc1,96% (inactive)
14,CCN1CCN(Cc2c(O)ccc3oc(C)c(C(=O)Nc4ccc(C)cc4C)c23)CC1,92% (inactive)
15,CCc1ccc(-c2nn(CC(=O)NC3CCCCC3)c3c2cnc2ccc(F)cc23)cc1,72% (inactive)
16,CCOc1ccc(CCNC(=O)c2cc3c(=O)n(CC)c4ccccc4c3s2)cc1OCC,60% (inactive)
17,Cc1cccc(OCCCC(=O)Nc2sc3c(c2C(N)=O)CCC(C)C3)c1 (stereo unspecified),73% (inactive)
18,CCN(CC)C(=O)c1sc2c(c1C)c(=O)n(-c1ccc(Cl)c(Cl)c1)c(=O)n2Cc1cc(=O)n2ccccc2n1,112% (inactive)
19,O=S(=O)(c1cccc(S(=O)(=O)N2CCOCC2)c1)N1CCCCCC1,91% (inactive)

row,SMILES,survival
1,O=c1[nH]nc(SC(F)(F)C(F)(F)C(F)(F)F)c(=O)[nH]1,37% (active)
2,CCc1ccc(CNC(=O)c2ccc(CS(=O)(=O)Cc3ccccc3C)o2)cc1,79% (inactive)
3,O=C(Nc1ccc(F)c(F)c1)c1cc(S(=O)(=O)NC2CCCCCC2)ccc1F,54% (inactive)
4,O=C(NCCc1ccc(Cl)cc1)c1ccc2c(c1)N(Cc1ccccc1F)C(=O)c1ccccc1S2(=O)=O,79% (inactive)
5,O=C(COCc1cc(-c2ccc(F)cc2)on1)Nc1cc(Cl)cc(Cl)c1,144% (inactive)
6,COc1ccc(-n2c(SCc3nc(-c4ccc(C)cc4)no3)nnc2-c2ccncc2)cc1,57% (inactive)
7,CCC(Oc1ccc(F)cc1)C(=O)Nc1cc(-c2ccc(C)cc2)no1 (stereo unspecified),54% (inactive)
8,Cc1ccccc1OCc1nc2ccccc2n1Cc1ccccc1Cl,0% (active)
9,CCOC(=O)C1CCN(C(=O)c2ccccc2N(C)S(C)(=O)=O)CC1,107% (inactive)
10,COc1ccc(CNC(=O)c2ccc3c(c2)CCN3S(=O)(=O)c2ccc(Cl)cc2)cc1,62% (inactive)
11,COc1cc(/C=C(\C#N)c2nc3ccccc3[nH]2)ccc1OCc1ccccc1F,50% (inactive)
12,Cc1ccc(-c2nnc(SCC(=O)c3ccc(Cl)cc3)n2-c2ccccc2)cc1,85% (inactive)
13,COc1cc2ncc(C(=O)c3ccc(C)cc3)c(N3CCCCC3)c2cc1OC,2% (active)
14,Cc1ccccc1-c1nc(CS(=O)(=O)CC(=O)N2CCN(c3ccccc3)CC2)c(C)o1,65% (inactive)
15,CCOc1cc(C(=O)Nc2ccc(-c3nc4cc(Cl)ccc4o3)cc2)cc(OCC)c1OCC,67% (inactive)
16,O=C(Nc1ccc(C(F)(F)F)cc1)C(Cc1ccccc1)n1cccc1 (stereo unspecified),-4% (active)
17,COc1ccc(NC(=O)CSc2nc(C)cc(C)c2C(=O)Nc2ccccc2OC)cc1,51% (inactive)
18,CCOC(=O)c1cccc(NC(=O)Cn2cnc3nc4c(cc3c2=O)CCCC4)c1,94% (inactive)
